In the library only some 10% were active in any assay of this set; here they are far more common.
Luciferase inh – Firefly luciferase inhibition profiling of diverse chemical library using quantitative high-throughput screening. Luciferin 4-monooxygenase (Photinus pyralis), P08659. purified P. pyralis luciferase, luminescence, biochemical. Potency, µM (doses to about 115 µM), most hits filed as inhibitors. 76,000 tested, 2.5% active. AID 1347043, 2019; note: % is set by controls: 0 for no effect and ±100 for the full control effect; nearly all actives have a fitted effect of over 65% in size
Target sequence (P08659 whole entry, looked up): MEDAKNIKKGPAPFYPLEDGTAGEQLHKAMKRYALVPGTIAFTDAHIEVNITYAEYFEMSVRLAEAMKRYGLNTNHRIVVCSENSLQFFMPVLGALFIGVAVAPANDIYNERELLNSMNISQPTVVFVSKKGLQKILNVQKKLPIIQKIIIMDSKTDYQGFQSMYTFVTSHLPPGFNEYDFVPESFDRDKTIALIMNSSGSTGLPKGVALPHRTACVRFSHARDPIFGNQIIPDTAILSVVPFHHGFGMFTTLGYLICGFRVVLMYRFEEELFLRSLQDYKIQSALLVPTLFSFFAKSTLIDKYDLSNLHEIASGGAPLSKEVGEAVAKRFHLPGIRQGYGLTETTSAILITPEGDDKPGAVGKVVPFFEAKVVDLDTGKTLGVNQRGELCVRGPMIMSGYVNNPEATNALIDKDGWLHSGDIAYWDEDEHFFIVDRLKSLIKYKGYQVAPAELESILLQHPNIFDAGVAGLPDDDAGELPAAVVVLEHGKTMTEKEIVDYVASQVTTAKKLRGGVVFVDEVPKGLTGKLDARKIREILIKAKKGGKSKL
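Cell-free enzyme assay, 10nM P. pyralis luciferase, luciferin and ATP each at 10uM. Inhibition profiled over a 6-point titration, read as luminescence.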
GPT2 inh – Primary qHTS assay for inhibitors of Glutamate pyruvate transaminase 2 (GPT2); Alanine aminotransferase 2 (Homo sapiens), Q8TD30; Recombinant GPT2, coupled pyruvate oxidase/HRP Amplex Red fluorescence; Potency, µM (series often up to 57.7 µM), for the others: at the highest dose activity change, negative = inhibition, most hits filed as inhibitors; 100,000 tested, 0.25% active; note: % is set by controls: 0 for no effect and ±100 for the full control effect; nearly all actives have a fitted effect of over 60% in size
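Fluorescence read-out: pyruvate from GPT2 turnover coupled to pyruvate oxidase, HRP and Amplex Red (0.2mM ThPP, 0.2U/mL PO and HRP, 50uM Amplex final). Substrates 250uM a-KG, 2mM L-alanine; enzyme 10ng/uL; 30 min RT.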
NIH3T3 tox – Cytotoxic Profiling in NIH 3T3 Cell Line of Diverse Libraries Using Quantitative High-Throughput Screening; 94,000 tested, 4.3% active; Potency, µM (highest dose often 96.7 µM), inactives show at the top dose activity change, negative = cytotoxicity, most hits filed as inhibitors; NIH 3T3 viability, CellTiter-Glo ATP luminescence, 48-72 h; note: % is set by controls: 0 for no effect and ±100 for the full control effect; nearly all actives have a fitted effect of over 55% in size
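ATP-dependent luminescence (CellTiter-Glo) served as the viability signal for NIH 3T3 cells treated with compound for 48 or 72 hr at 37 °C.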
HEK cytotox – Cytotoxic Profiling in HEK 293 Cell Line of Diverse Libraries Using Quantitative High-Throughput Screening; 94,000 tested, 6.6% active; HEK 293 viability, ATP luminescence (CellTiter-Glo), 48-72 h; Potency, µM (highest dose often 115 µM), without a hit: at the top dose activity change, negative = cytotoxicity, actives largely listed as inhibitors; note: % is set by controls: 0 for no effect and ±100 for the full control effect; nearly all actives have a fitted effect of over 60% in size
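CellTiter-Glo luminescence (cellular ATP) was read after 48 or 72 hr of compound exposure at 37 degree Celsius. Cells were HEK 293 plated at 250 cells/well.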
NPR1 antag – Natriuretic polypeptide receptor (hNpr1) antagonism - Primary qHTS; Atrial natriuretic peptide receptor 1 (Homo sapiens), P16066; HEK293 hNpr1 GloSensor cGMP, ANP-stimulated luminescence; Potency, µM (series often up to 46.3 µM), inactives show at the highest dose activity change, negative = inhibition, hits mostly inhibitors; 76,000 tested, 1.6% active; AID 1347048, 2019; calls by dose curve; note: % is set by controls: 0 for no effect and ±100 for the full control effect; nearly all actives have a fitted effect of over 60% in size
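HEK293 cells stably expressing human Npr1 and cGMP GloSensor pGS-40F, loaded 2 h with 2% GloSensor reagent, given compound 30 min at room temperature. Luminescence read before and 20 min after 0.1 nM hNppA.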
NPR1 antag cnf – Natriuretic polypeptide receptor (hNpr1) antagonism - Confirmation; HEK293 hNpr1 cGMP GloSensor luminescence, ANP-stimulated; Potency, µM (series often up to 57.6 µM), without a hit: top-dose activity change, negative = inhibition, most hits filed as inhibitors; AID 1347044, 2019; shares compounds with NPR1 antag; 1,400 tested, 76% active; calls by dose curve; note: nearly all actives have a fitted effect of over 70% in size
Npr2 selectivity – Natriuretic polypeptide receptor (hNpr2) antagonism - Subtype selectivity assay; Potency, µM (top dose mostly 57.6 µM), without a hit: top-dose activity change, negative = inhibition, usual class: inhibitors; AID 1347046, 2019; shares compounds with NPR1 antag; 1,400 tested, 67% active; HEK293 hNpr2 GloSensor cGMP luminescence, CNP-stimulated; calls by dose curve; note: nearly all actives have a fitted effect of over 70% in size
FLuc inh counter – Natriuretic polypeptide receptor (hNpr1) antagonism - Confirmation firefly luciferase (FLuc) inhibition counterscreen; shares compounds with NPR1 antag; purified FLuc enzyme, luminescence, Km substrate; Potency, µM (series often up to 57.6 µM), for the others: at the highest dose activity change, negative = inhibition, most hits filed as inhibitors; 1,400 tested, 0.7% active; AID 1347047, 2019; note: 0% is about no effect
GloSensor cGMP – Natriuretic polypeptide receptor (hNpr1) antagonism - Counterscreen GloSensor control cell line | 1,400 tested, 69% active | HEK293 GloSensor cGMP, SNP-stimulated, luminescence | shares compounds with NPR1 antag | Potency, µM (titrated, usually from 57.6 µM), for inactives: top-dose activity change, negative = inhibition, actives largely listed as inhibitors; calls by dose curve; note: % is set by controls: 0 for no effect and ±100 for the full control effect; nearly all actives have a fitted effect of over 70% in size
Numbers without * were called inactive; i = inactive; ? = inconclusive; . = no result shown; [ ] = dose if it differs, or a comment. Unless noted, calls come from the whole dose curve; as a rule, active = well fitted curve in the direction sought with a large enough effect; inconclusive = small, poorly fitted or top-dose-only effect, or another doubt; inactive = no such curve, though single readings can be large; an effect the other way counts as inactive or inconclusive. Potency is the fitted concentration of half-maximal effect.

SMILES	Luciferase inh	GPT2 inh	NIH3T3 tox	HEK cytotox	NPR1 antag	NPR1 antag cnf	Npr2 selectivity	FLuc inh counter	GloSensor cGMP
O=C(Cc1cccnc1)N1CCCC(CN2CCCC2)CC1 (stereo unspecified)	.	i	i	i	.	.	.	.	.
COc1ccc(-c2noc(CC3CCN(C(=O)c4cc(F)ccc4F)CC3)n2)cc1	i	i	?	?	7.1µM*	6.9µM*	6.9µM*	-4%	4.3µM*
COc1ccc(-c2noc(CC3CCN(C(=O)Cc4cccc(C)c4)CC3)n2)cc1	i	i	?	40µM*	13µM*	22µM*	19µM*	4%	17µM*
Cc1nc2cccnc2n1CC1CCCN(S(=O)(=O)c2ccc(CC(C)C)cc2)C1 (stereo unspecified)	i	i	?	32µM*	13µM*	22µM*	24µM*	2%	22µM*
Cc1ccc(OCCC2CCN(C(=O)Cc3cccnc3)C2)cc1 (stereo unspecified)	i	i	-29%	?	?	?	?	-5%	?
Cc1nc(N2CCC(NC(=O)c3nccc4ccccc34)CC2)cc(C(F)(F)F)n1	i	5%	?	?	11µM*	19µM*	17µM*	0%	14µM*
O=C(C1CCCN1C(=O)C1CCCC1)N1CCC(N2CCOCC2=O)CC1 (stereo unspecified)	.	i	-3%	4%	.	.	.	.	.
CCCCOC(=O)N1C[C@@H](C(N)=O)[C@@H]2Oc3c(C)cccc3[C@@H]21	.	.	-23%	?	.	.	.	.	.
O=C1CCN(Cc2ccc(C(F)(F)F)cc2)CCCC(c2nc(-c3cccnc3)no2)CCN1 (stereo unspecified)	i	-7%	?	45µM*	8.9µM*	17µM*	17µM*	2%	15µM*
COc1ccc(C(=O)Nc2ccc(-c3noc([C@@H]4CCCN4Cc4ccco4)n3)cn2)cc1	i	0%	?	?	13µM*	14µM*	19µM*	?	17µM*
Cc1nc(N2CCC(C(=O)NC3CCCCCC3)CC2)cc(C(F)(F)F)n1	i	?	-31%	?	?	14µM*	12µM*	-1%	9.7µM*
CN(C(=O)c1cnc2n[nH]c(-c3ccccc3)c2n1)c1ccccc1	i	1%[88.5 µM]	?	?	16µM*	31µM*	31µM*	2%[86.2 µM]	20µM*
O=C(CC1CCCCC1)N1CCC(c2noc(COc3ccc(F)cc3)n2)CC1	i	-11%	?	?	7.1µM*	12µM*	14µM*	-7%	14µM*
CC(=O)NC1(C)CCCN(c2ccc(Oc3ccccc3)cc2)C1 (stereo unspecified)	i	?	?	?	18µM*	20µM*	20µM*	?	16µM*
CC1(c2ccccc2)N(Cc2ccccc2)C(=O)OC12CCN(Cc1ccc(C(=O)O)cc1)CC2 (stereo unspecified)	.	2%	.	.	.	.	.	.	.
Cc1ccccc1C(=O)N1CCN(C(=O)c2nnn3c2COC(c2ccc(Cl)cc2)C3)CC1 (stereo unspecified)	i	i	?	?	?	27µM*	?	1%	?
COc1ccc(CC(=O)N(C)C2CCc3nnc(C)n3CC2)cc1Cl (stereo unspecified)	i	?	-23%	-4%	3%	.	.	.	.
CC1CCCN(c2ncnc3c2CN(c2cccnc2)C(=O)CN3C)C1 (stereo unspecified)	i	-19%	-17%	-24%	9%	.	.	.	.
COc1ccccc1-c1ccc(CN2CCCCC2C(=O)N2CCOCC2)cc1 (stereo unspecified)	.	-27%	-38%	?	.	.	.	.	.
CNC(=O)CCn1ncc2cc(OCc3ccccc3-c3c(C)noc3C)ccc21	?	0%[88.5 µM]	?	?	-22%[70.6 µM]	.	.	.	.
O=C(c1cocn1)N1CCNc2cnc(Nc3cccc(C(F)(F)F)c3)nc2C1	i	i	?	71µM*	32µM*	35µM*	35µM*	-1%[86.2 µM]	31µM*
COc1ccc(-c2ccc(C(=O)N3CCC(NC(=O)c4ccccc4Cl)C3)cc2)nn1 (stereo unspecified)	.	.	-24%	-21%	.	.	.	.	.
O=C(Nc1ccc(Cl)cc1)c1nc2c(o1)CCN(Cc1cccc(F)c1)CC2	i	-4%[88.5 µM]	?	?	7.9µM*	11µM*	16µM*	-23%[86.2 µM]	11µM*
Cc1nn2c(c1-c1ccccc1OCc1ccccc1)N(C(=O)Cc1ccc3c(c1)OCO3)CCC2	i	-13%	13µM*	79µM*	8.9µM*	11µM*	6.1µM*	1%	-1%
Cn1cnc2cc(-c3ccc(CO)cc3)cc(C(=O)NCc3cccnc3)c21	i	-23%[88.5 µM]	?	-23%[172 µM]	0%[70.6 µM]	.	.	.	.
COc1ccc(CC(=O)NC2CCN(c3cc(-c4ccc(Cl)cc4)[nH]n3)CC2)cc1OC	i	3%	?	40µM*	18µM*	24µM*	22µM*	-1%	24µM*
CC(C)NC(=O)c1cc(-c2ccc(F)cc2)cn1C	i	-1%	-5%	-1%	7%	.	.	.	.
Cn1cccc1C(=O)N1CCN(c2cc(-c3ccc(Cl)cc3)[nH]n2)CC1	i	i	?	?	-20%	.	.	.	.
Cc1ccc(C2Cn3nnc(C(=O)N4CCN(C(=O)Cc5cccc(F)c5)CC4)c3CO2)cc1 (stereo unspecified)	i	2%	3%	?	11µM*	22µM*	22µM*	1%	22µM*

Compound activity deposited in PubChem by National Center for Advancing Translational Sciences (NCATS).
